Data on 38 compounds can be found in ChEMBL document CHEMBL5606458, “ASAP - ZIKV NS2B-NS3 protease fluorescence single point” (2024).

In all, about 2,700 compounds went through this assay and about 160 (5.9%) showed an effect of 50% or more. The list comes from a sample in which strong results are over-represented; it also holds similar structures and randomly drawn compounds.

As usually defined, the inhibition is the drop in the measured response relative to a control, in per cent.

The target in the experiment is Nonstructural protein 3 (Zika virus) (UniProt A0A024AXB9).
The mark [1] stands for this setting: PRVABC59, Concentration 15.0 uM, Number of replicates 1.0.
Setting [2] is: PRVABC59, Concentration 50.0 uM, Number of replicates 1.0.

Chain of Nonstructural protein 3 (Zika virus) (A0A024AXB9 as listed by the source): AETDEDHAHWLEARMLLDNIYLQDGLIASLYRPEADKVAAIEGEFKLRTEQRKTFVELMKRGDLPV

For `Cc1cc(CO)c2cccc(Cc3ccccc3C(=O)Nc3nonc3C(N)=O)c2n1`, the inhibition by setting is: (PRVABC59, Concentration 49.95 uM, Number of replicates 2.0, Standard deviation 0.12584307180819165 %) -4.45%; (PRVABC59, Concentration 99.9 uM, Number of replicates 2.0, Standard deviation 0.39850300453014226 %) -1.53%.
In the case of `O=C(Nc1nc2[nH]cnc2c(=O)[nH]1)c1cc(Cl)ccc1NS(=O)(=O)c1ccc(Oc2ccccc2Cl)cc1`, under setting [1], the inhibition came out at 21.9%.
As for `CN(C)Cc1ccc(NCc2ccc(N3CCN(C)CC3)cc2)nc1`, the inhibition (PRVABC59, Concentration 49.5 uM, Number of replicates 2.0, Standard deviation 0.4640657991367188 %) was -2.39%; the inhibition (PRVABC59, Concentration 99.01 uM, Number of replicates 2.0, Standard deviation 0.7284754441158133 %) is -1.05%; the inhibition (PRVABC59, Concentration 198.0 uM, Number of replicates 2.0, Standard deviation 0.8166119221974307 %) is 1.21%.
For the compound `O=Cc1ccc(N2CCC(C(=O)Nc3c(Cl)cccc3[N+](=O)[O-])CC2)cc1`, the inhibition under setting [2] was 21.7%.
Regarding `CN1CCN(c2ccc(CNS(=O)(=O)c3ccc(C(N)=O)cc3)cc2)CC1`, the inhibition (PRVABC59, Concentration 49.5 uM, Number of replicates 2.0, Standard deviation 3.1298940912505486 %) is -2.93% and the inhibition (PRVABC59, Concentration 99.01 uM, Number of replicates 2.0, Standard deviation 2.0491409994990377 %) is -9.18%.
As for `CC(C)N(Cc1cnn(C)c1)C(=O)c1cc(Cl)ccc1NS(=O)(=O)c1ccc(Oc2ccccc2Cl)cc1`, the inhibition under setting [1] was found to be 21.9%.
For the compound `CN(C(=O)c1cc(Cl)ccc1NS(=O)(=O)c1ccc(Oc2ccccc2Cl)cc1)[C@H]1CCN(Cc2ccccc2)C1`, the inhibition under setting [1] stood at 18.4%.
Consider `CCc1cccc2[nH]c(C(=O)N3C[C@H](n4cc(CO)nn4)CCC3(C)C)cc12`, for which the inhibition amounted to 1.61% (PRVABC59, Concentration 49.5 uM, Number of replicates 2.0, Standard deviation 1.345657751466366 %); 4.33% (PRVABC59, Concentration 99.01 uM, Number of replicates 2.0, Standard deviation 0.921351350459793 %); 5.38% (PRVABC59, Concentration 198.0 uM, Number of replicates 2.0, Standard deviation 1.6164058188461652 %).
For the compound `O=C(NCC[C@H](O)c1ccccc1)c1cc(Cl)ccc1NS(=O)(=O)c1ccc(Oc2ccccc2Cl)cc1`, the inhibition under setting [1] turned out to be 38.9%.
As to `COc1ccc(S(=O)(=O)N[C@H]2CC[C@H](C(=O)Nc3nc4ccccc4s3)CC2)cc1`, the inhibition is 4.79% (PRVABC59, Concentration 49.5 uM, Number of replicates 2.0, Standard deviation 1.516279405300169 %); 5.82% (PRVABC59, Concentration 99.01 uM, Number of replicates 2.0, Standard deviation 2.0429029287446374 %); 5.18% (PRVABC59, Concentration 198.0 uM, Number of replicates 2.0, Standard deviation 2.7145967477005732 %).
As for `O=Cc1ccc(N2CCC(C(=O)N3CCC[C@H]3c3cccc(F)c3)CC2)cc1`, the inhibition under setting [2] was determined as 24.6%.
With `Cc1cc(CO)c2cccc(NC(=O)C3CNC3)c2n1`, under “PRVABC59, Concentration 99.9 uM, Number of replicates 2.0, Standard deviation 0.20878200053144555 %”, the inhibition is -2.49%.
Turning to `Cc1cc(CO)c2cccc(NC(=O)C3CCC(N)CC3)c2n1` (stereo not drawn), the inhibition came out at 93.2% (PRVABC59, Concentration 49.95 uM, Number of replicates 2.0, Standard deviation 0.4998117214705663 %) and 95.4% (PRVABC59, Concentration 99.9 uM, Number of replicates 2.0, Standard deviation 0.37327676699721984 %).
For `Cc1cc(CO)c2cccc(CC(=O)N3CCC(CN)CC3)c2n1`, the inhibition (PRVABC59, Concentration 49.95 uM, Number of replicates 2.0, Standard deviation 0.5547725606279245 %) was determined as 25.3% and the inhibition (PRVABC59, Concentration 99.9 uM, Number of replicates 2.0, Standard deviation 0.00508999060096365 %) amounted to 39.1%.
Turning to `Cc1cc(CO)c2cccc(NC(=O)[C@@H]3CCCC[C@H]3C(=O)O)c2n1`, the inhibition was 3.41% (PRVABC59, Concentration 49.95 uM, Number of replicates 2.0, Standard deviation 1.6258787445174738 %) and 10.8% (PRVABC59, Concentration 99.9 uM, Number of replicates 2.0, Standard deviation 1.31977157857946 %).
Take `Cc1cc(CO)c2cccc(NC(=O)C3CC(N)C3)c2n1` (stereo not drawn): the inhibition was 56.1% (PRVABC59, Concentration 49.95 uM, Number of replicates 2.0, Standard deviation 0.17303270644971713 %) and 84.7% (PRVABC59, Concentration 99.9 uM, Number of replicates 2.0, Standard deviation 0.6659229038704304 %).
On to `Cc1cc(CO)c2cccc(NC(=O)CNC3CC3)c2n1`, for which the inhibition was 17.8% (PRVABC59, Concentration 49.95 uM, Number of replicates 2.0, Standard deviation 1.7513317050958486 %) and 28.9% (PRVABC59, Concentration 99.9 uM, Number of replicates 2.0, Standard deviation 1.7111876748261923 %).
In the case of `Cc1cc(CO)c2cccc(NC(=O)[C@@H]3C[C@@H](O)CN3)c2n1`, the inhibition is, setting by setting: (PRVABC59, Concentration 49.95 uM, Number of replicates 2.0, Standard deviation 2.1728568355691875 %) 17%; (PRVABC59, Concentration 99.9 uM, Number of replicates 2.0, Standard deviation 5.153634365263829 %) 23.7%.
`Cc1cc(CO)c2cccc(NC(=O)C3CCC(CN)CC3)c2n1` (stereo not drawn): the inhibition came to 93.7% (PRVABC59, Concentration 49.95 uM, Number of replicates 2.0, Standard deviation 1.4301713707436838 %) and 92.3% (PRVABC59, Concentration 99.9 uM, Number of replicates 2.0, Standard deviation 0.5018131910126516 %).
In the case of `Cc1cc(CO)c2cccc(NC(=O)C3CCN(C)CC3)c2n1`, the inhibition (PRVABC59, Concentration 49.95 uM, Number of replicates 2.0, Standard deviation 2.9039680698338874 %) worked out at 1.89% and the inhibition (PRVABC59, Concentration 99.9 uM, Number of replicates 2.0, Standard deviation 2.0814932575907883 %) came out at 29.5%.
With `CCCCCN(CCCCC)C(=O)C1CCN(c2ccc(C=O)cc2)CC1`, under setting [2], the inhibition amounted to 26.1%.
In the case of `O=Cc1ccc(N2CCC(C(=O)Nc3c(F)cc(F)cc3Cl)CC2)cc1`, the inhibition under setting [2] turned out to be 23.6%.
As to `COc1cc2c(cc1NC(=O)c1cc(Cl)ccc1NS(=O)(=O)c1ccc(Oc3ccccc3Cl)cc1)oc1ccccc12`, the inhibition under setting [1] stood at 36.2%.
For `O=C(Nc1ncccc1C(F)(F)F)c1cc(Cl)ccc1NS(=O)(=O)c1ccc(Oc2ccccc2Cl)cc1`, under setting [1], the inhibition is 25.1%.
In the case of `Cn1cc(NC(=O)c2cccc3ncccc23)cn1`, the inhibition is -6.29% (PRVABC59, Concentration 49.5 uM, Number of replicates 2.0, Standard deviation 3.392303236065074 %); -5.3% (PRVABC59, Concentration 99.01 uM, Number of replicates 2.0, Standard deviation 4.211868261497117 %); -3.61% (PRVABC59, Concentration 198.0 uM, Number of replicates 2.0, Standard deviation 3.7498965706755105 %).
Consider `O=Cc1ccc(N2CCC(C(=O)N3CCN(CCOCCO)CC3)CC2)cc1`, for which the inhibition under setting [2] was 21.2%.
For the compound `COc1ccc([C@H](C)NC(=O)c2cc(Cl)ccc2NS(=O)(=O)c2ccc(Oc3ccccc3Cl)cc2)cc1`, under setting [1], the inhibition was determined as 35.3%.
As for `O=Cc1ccc(N2CCC(C(=O)Nc3ccc(Cl)nc3Cl)CC2)cc1`, under setting [2], the inhibition was 20.5%.
In the case of `c1cnc2c(C3CCN(Cc4ccc5[nH]cnc5c4)CC3)c[nH]c2c1`, the inhibition reads like this: (PRVABC59, Concentration 49.5 uM, Number of replicates 2.0, Standard deviation 2.816135776094685 %) 1.64%; (PRVABC59, Concentration 99.01 uM, Number of replicates 2.0, Standard deviation 1.9941147484327908 %) 7.38%; (PRVABC59, Concentration 198.0 uM, Number of replicates 2.0, Standard deviation 0.19707731493778816 %) 19.3%.
In the case of `CC(C)(C)c1ccc(S(=O)(=O)N2CCN(C(=O)c3cc(Cl)ccc3NS(=O)(=O)c3ccc(Oc4ccccc4Cl)cc3)CC2)cc1`, the inhibition under setting [1] was found to be 14.3%.
For `COc1ccc(S(=O)(=O)N2CCC(C(=O)Nc3nc4ccccc4s3)CC2)cc1`, the inhibition runs as follows: (PRVABC59, Concentration 49.5 uM, Number of replicates 2.0, Standard deviation 3.281212488466362 %) 4.02%; (PRVABC59, Concentration 99.01 uM, Number of replicates 2.0, Standard deviation 0.8753020409515783 %) 5.17%; (PRVABC59, Concentration 198.0 uM, Number of replicates 2.0, Standard deviation 6.6794445217114635 %) 7.79%.
As to `COc1ccc(S(=O)(=O)Nc2ccc(C(=O)O)cc2)cc1`, the inhibition reads like this: (PRVABC59, Concentration 49.5 uM, Number of replicates 2.0, Standard deviation 1.0137935505852833 %) 2.03%; (PRVABC59, Concentration 99.01 uM, Number of replicates 2.0, Standard deviation 1.063246976754026 %) 4.7%; (PRVABC59, Concentration 198.0 uM, Number of replicates 2.0, Standard deviation 1.989546367228998 %) 3.61%.
For the compound `COc1ccc(S(=O)(=O)n2nc(OC(=O)c3ccccc3)cc2N)cc1`, the inhibition is, setting by setting: (PRVABC59, Concentration 49.5 uM, Number of replicates 2.0, Standard deviation 0.018531126353269887 %) 99.1%; (PRVABC59, Concentration 99.01 uM, Number of replicates 2.0, Standard deviation 0.03874003445206144 %) 99.1%; (PRVABC59, Concentration 198.0 uM, Number of replicates 2.0, Standard deviation 0.035373681367799316 %) 99%.
On to `CN(Cc1cccc(F)c1F)C(=O)c1cc(Cl)ccc1NS(=O)(=O)c1ccc(Oc2ccccc2Cl)cc1`, for which the inhibition under setting [1] came out at 31.2%.
Still for that read-out and setting: next, `CC(C)CCN(CCC(C)C)C(=O)c1cc(Cl)ccc1NS(=O)(=O)c1ccc(Oc2ccccc2Cl)cc1`: 18.8%.
On the same count and under the same terms, next, `CS(=O)(=O)c1ccc(O)c(NC(=O)c2cc(Cl)ccc2NS(=O)(=O)c2ccc(Oc3ccccc3Cl)cc2)c1`: 32.3%.
With `COc1nscc1-c1ccccc1C(=O)Nc1cnn(C)c1`, the inhibition is -1.46% (PRVABC59, Concentration 49.5 uM, Number of replicates 2.0, Standard deviation 2.0613155081961194 %); 1.42% (PRVABC59, Concentration 99.01 uM, Number of replicates 2.0, Standard deviation 1.0972097923679232 %); 3.36% (PRVABC59, Concentration 198.0 uM, Number of replicates 2.0, Standard deviation 0.19246139208887503 %).
Turning to `O=C(Cn1sc2ccccc2c1=O)Nc1cccc(OCc2cn(CC(=O)Nc3ccccc3Oc3ccccc3)nn2)c1`, the inhibition (PRVABC59, Concentration 49.5 uM, Number of replicates 2.0, Standard deviation 0.019067908615904634 %) stood at 53.7%; the inhibition (PRVABC59, Concentration 99.01 uM, Number of replicates 2.0, Standard deviation 0.0558469345004512 %) came out at 58.2%; the inhibition (PRVABC59, Concentration 198.0 uM, Number of replicates 2.0, Standard deviation 0.30102425600760013 %) is 69.5%.
